Screening data as filed in PubChem BioAssay.
p53ts 32C kill: p53ts cell cytotoxicity, permissive temperature. 0.93% of 130,000 active. Potency, µM (highest dose often 46.1 µM), for inactives: at the top dose activity change, negative = cytotoxicity, actives largely listed as cytotoxic. H1299-p53A138V at 32C, ATP luminescence viability, 24 h;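 note: 0% = DMSO and -100% = full killing by reference compound; nearly all actives have a fitted effect of over 55% in size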
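H1299-p53 A138V cells (temperature-sensitive p53) exposed 24 h to up to 46 uM compound at 32C, where p53 is wild-type in conformation. Viability read as ATP luminescence and normalised to DMSO and 100 uM tamoxifen. AC50 fitted with the Hill equation.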
p53ts 39C kill: kills p53ts cells at the nonpermissive temperature | H1299-p53A138V viability at 39C, ATP luminescence, 24 h | 1.5% of 130,000 active | Potency, µM (titrated, usually from 46.1 µM), for inactives: at the top dose activity change, negative = cell killing, usual class: cytotoxic | AID 902; note: nearly all actives have a fitted effect of over 55% in size
FLuc inh: inhibitors of firefly luciferase. P08659. purified firefly luciferase, luminescence, 8 min. Potency, µM (doses to about 57.1 µM), inactives show at the highest dose activity change, negative = inhibition, usual class: inhibitors. 2.2% of 72,000 active. AID 411; note: nearly all actives have a fitted effect of over 40% in size
Target sequence (P08659 whole entry, looked up): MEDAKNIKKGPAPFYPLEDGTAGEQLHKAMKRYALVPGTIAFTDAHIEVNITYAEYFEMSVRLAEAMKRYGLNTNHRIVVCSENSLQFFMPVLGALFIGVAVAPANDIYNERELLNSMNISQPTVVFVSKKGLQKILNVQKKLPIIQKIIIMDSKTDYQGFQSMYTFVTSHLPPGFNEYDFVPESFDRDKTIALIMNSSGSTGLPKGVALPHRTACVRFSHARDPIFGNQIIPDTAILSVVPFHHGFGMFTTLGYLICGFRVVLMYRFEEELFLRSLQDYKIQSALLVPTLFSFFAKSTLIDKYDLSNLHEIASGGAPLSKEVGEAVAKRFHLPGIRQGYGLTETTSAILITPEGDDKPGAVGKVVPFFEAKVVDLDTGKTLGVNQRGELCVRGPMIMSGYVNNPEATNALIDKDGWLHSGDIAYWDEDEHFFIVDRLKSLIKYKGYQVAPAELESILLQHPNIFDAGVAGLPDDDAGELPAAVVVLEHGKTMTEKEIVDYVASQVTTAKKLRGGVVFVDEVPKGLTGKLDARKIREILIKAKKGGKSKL
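Here, luciferase activity is measured as luminescence following an 8 min room-temperature reaction at 10 uM ATP, pH 7.2. Every library sample is titrated.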
* = called active by the depositor; ? = inconclusive; · = no result shown; [ ] = another dose, or the depositor's remark. Compounds with a hit are over-represented: about 2.6% of the library has one in this group of screens. Calls come from the whole dose curve; as a rule, active = well fitted curve in the direction sought with a large enough effect; inconclusive = small, poorly fitted or top-dose-only effect, or another doubt; inactive = no such curve, though single readings can be large; an effect the other way counts as inactive or inconclusive. Unless noted, % is set by controls: 0 for no effect and ±100 for the full control effect; potency is the fitted concentration of half-maximal effect.

SMILES | p53ts 32C kill | p53ts 39C kill | FLuc inh
CCC(Cc1ccccc1)NC(=O)Cn1ncc2c3ccccc3n(Cc3ccccc3)c2c1=O (centres undefined) | -20% | ? | ·
CCc1ccc2oc(-c3ccc(NC(=O)c4cc(OC)c(OC)c(OC)c4)cc3)nc2c1 | -3% | -5% | ·
CCOC(=O)c1ccc(NC(=O)Cn2c(=O)cc(C)c3c(C)nn(-c4ccc(CC)cc4)c32)cc1 | 2% | 10% | ·
Fc1ccc(-n2ncc3c(N4CCCCCC4)ncnc32)cc1 | ? | 5µM* | ·
COc1ccc(Nc2cc(C(=O)NCCCN3CCN(C)CC3)c3ccccc3n2)cc1OC | ? | ? | 25µM*
O=C(Cn1cc(C(=O)C(F)(F)F)c2ccccc21)N1CCCCCC1 | 3% | -13% | ·
COc1ccccc1CNC(=O)CCC1N=C2c3ccccc3N=C(SCC(N)=O)N2C1=O (centres undefined) | -2% | 2% | ·
Cn1ccnc1SCC(=O)Nc1ccc2ccccc2c1 | ? | ? | 13µM*
CCN(CC)c1ccc(NC(=O)Nc2cccc(C(C)=O)c2)cc1 | 13µM* | 13µM* | 7.9µM*
CS(=O)(=O)N1CCCC(C(=O)NCc2ccccc2Cl)C1 (centres undefined) | -1% | -3% | 0%
COCCN1Cc2cccc(C(=O)Nc3cccc(OC)c3)c2C1=O | 4% | -4% | -5%
COc1ccc(C(=O)/C=C/N2CCCCC2)cc1OC | -15% | -3% | -22%
Cc1ccc(C)c(N2C(=O)N(Cc3cc(=O)n4ccccc4n3)c3ccccc3S2(=O)=O)c1 | 8% | -12% | ·
COc1ccccc1-c1nnc(NC(=O)c2ccc(S(=O)(=O)N(C)Cc3ccccc3)cc2)o1 | -2% | 13µM* | 0%
CN(C)c1nc2sc3c(c2c(=O)n1C)CC(C)(C)OC3 | · | · | 0%[25.5 µM]
O=C(Nc1cccc(-c2nnc(-c3ccccc3)o2)c1)c1ccco1 | 3% | 8% | 0%
O=S(=O)(Nc1cccc(-c2ccc(N3CCCC3)nn2)c1)c1ccc(F)cc1F | -17% | 38% | ·
c1ccc(-c2ccc(N3CC[C@@]4(CCCNC4)C3)cc2)cc1 | ? | ? | -23%[11.4 µM]
Cc1cccc(N2CCN(C(=O)C3CCN(S(=O)(=O)c4cccs4)CC3)CC2)c1C | 12% | -13% | ·
Cc1nn(C(C)C(=O)N2CCN(c3ccc(F)cc3)CC2)c(=O)c2c1sc1ccccc12 (centres undefined) | -10% | -21% | ·
Cc1cccc(CCNC(=O)c2ccc3c(c2)N(Cc2ccccc2F)C(=O)c2ccccc2S3)c1 | 11% | 30% | ·
CCOC(=O)C1CCCN(c2c(C(=O)c3ccc(C)cc3)cnc3ccc(OCC)cc23)C1 (centres undefined) | 3% | -24% | ·
Cc1c(N=C/C=C/c2ccccc2)c(=O)n(-c2ccccc2)n1C | 6% | -1% | -5%
O=C(O)C1CCCCC1C(=O)OCCCCOC(=O)C1CCCCC1C(=O)O (centres undefined) | -5% | 3% | 1%
Cc1ccc(O)c(-c2n[nH]c3c2C(c2ccc(F)cc2)N(Cc2ccco2)C3=O)c1 (centres undefined) | 39% | ? | ·
SMILES | p53ts 32C kill | p53ts 39C kill | FLuc inh
c1ccc(-c2ccc(-c3nc(-c4ccncc4)no3)cc2)cc1 | -27% | -26% | 3.2µM*
CCOc1ccc(S(=O)(=O)Nc2ccc3c(c2)N(C(C)=O)CCC3)cc1 | -9% | -14% | ·
O=C(Nc1nc(-c2ccccc2)cs1)c1cccs1 | ? | -12% | 13µM*
CCOC(=O)c1sc(NC(=O)C2CC2)cc1C | 13µM* | 13µM* | ?
CN(C)/C=C1\N=C(c2ccc3c(c2)OCO3)OC1=O | -14% | -13% | -7%
CCOC(=O)Cc1cc(=O)[nH]c(Nc2nc3ccccc3o2)n1 | -14% | -15% | ·
CC(=O)Nc1ccccc1-c1nc2ccccc2n(C(C)C(=O)c2ccc(C)c(C)c2)c1=O (centres undefined) | 7% | 36% | ·
O=C(Nc1ccccc1)c1ccccc1O | ? | -22% | 20µM*
CCC(C(=O)Nc1cccc(-c2cn3cccnc3n2)c1)c1ccccc1 (centres undefined) | 18% | -4% | ·
CCOc1ccc(CCNc2ncnc3onc(C)c23)cc1OCC | -10% | -3% | ·
Cn1c(NC(=O)c2cc(-c3ccc4c(c3)OCO4)nc3ccccc23)cc(=O)n(C)c1=O | 16µM* | 13µM* | 2.5µM*
Cc1cc2ccccc2n1-c1ccc(C(=O)N2CCC(C(=O)NCc3ccc(Cl)cc3)CC2)s1 | 5% | -23% | ·
CCOc1ccc(NC(=O)C(=O)NCC(c2cccnc2)N2CCc3ccccc32)cc1 (centres undefined) | -13% | -21% | ·
CCSc1nnc(NC(=O)c2ccccn2)s1 | 10µM* | 10µM* | ?
COc1ccccc1-c1cc(C(F)(F)F)nc(S(=O)(=O)CCCC(=O)Nc2ccccc2F)n1 | ? | 3.2µM* | ·
COc1cc(C(=O)N2CCN(C(=O)COc3ccc4ccccc4c3)CC2)cc(OC)c1OC | ? | -27% | 7.9µM*
CC[C@]12CCCN3CCc4c(n(c5ccccc45)C(=O)C1)[C@H]32 | -4% | 0% | ·
COC(=O)[C@@H]1C[C@H]1[C@@H](NC(=O)Oc1ccc(F)cc1)c1ccccc1 | 24% | -11% | ·
CCOC(=O)c1c(C)[nH]c(C)c1S(=O)(=O)N(C)CC(=O)Nc1ccc(C)c(N(C)C)c1 | -4% | -5% | ·
O=C(CSc1nc2ccccc2[nH]1)Nc1ccc2c(c1)OCCO2 | -27% | ? | 25µM*
CC(C)Cc1cc(C(=O)Nc2ccc3c(c2)OCO3)no1 | ? | ? | 7.9µM*
CCOc1ccc(CCNC(=O)CCc2cn(Cc3ccc(C)cc3)c3ccccc23)cc1 | -3% | -21% | ·
CCOC(=O)OCC1OC(C#Cc2ccccc2)C=CC1OC(=O)OCC (centres undefined) | 3%[9.22 µM] | -13%[9.22 µM] | ·
CCN(c1ccccc1)S(=O)(=O)c1ccc(NC(=O)c2nc(S(C)(=O)=O)ncc2Cl)cc1 | ? | 3.2µM* | ·
COc1ccc(-c2cc(CCCC(=O)NCc3ccccn3)no2)cc1 | ? | ? | 10µM*
SMILES | p53ts 32C kill | p53ts 39C kill | FLuc inh
Cc1oc(-c2ccccc2F)nc1Cn1c(SCc2cccc(Cl)c2)nc2ccncc21 | 6% | ? | ·
O=C(NCc1ccc2c(c1)CCN2C(=O)c1ccc(F)cc1)c1ccc(Br)o1 | -4% | -20% | ·
CCCCCCNC(=O)C(C(=O)OCC)C1CCCCC1 (centres undefined) | 2% | 8% | 1%
Cc1cccc(N(C)S(=O)(=O)c2nnc(NC(=O)C(C)Oc3ccccc3)s2)c1 (centres undefined) | -21% | ? | ·
COc1ccc(-n2c(-c3ccc(Cl)cc3)cc3c2CC(C)(C)CC3=O)c(OC)c1 | 23% | -7% | ·
CN(Cc1ccccc1)C(=O)c1cccc(NC(=O)c2nsc3ccccc23)c1 | ? | 10µM* | ·
COc1ccccc1-c1cc(C(=O)NCc2ccccc2)c2c(-c3ccc(C)cc3)[nH]nc2n1 | 7% | -5% | ·
Cc1ccccc1C(=O)Nc1ccccc1 | -25% | -10% | -19%
O=C(O)CNC(=O)c1ccccc1O | -6%[9.22 µM] | -13%[9.22 µM] | 2%[11.4 µM]
COC(=O)c1ccc(NC(=O)C(=O)NCC(c2cccnc2)N2CCc3ccccc32)cc1 (centres undefined) | 19% | -1% | ·
O=C(COC(=O)c1cccc(NC(=O)c2ccco2)c1)c1ccc(Br)cc1 | 19% | 1% | 2.5µM*
CN(C(=O)c1c(O)c2ccccc2n(C)c1=O)c1ccccc1 | -10% | -8% | 25µM*
CCN(CC)C(=O)Cn1cc(SCC(=O)Nc2cccc(C)c2)c2ccccc21 | -2% | -10% | ·
COc1ccc(C2c3c(oc4cc(C)cc(C)c4c3=O)C(=O)N2Cc2ccco2)cc1OC (centres undefined) | 8% | -16% | ·
